Consider 59 molecules from PubChem BioAssay AID504690 (Sanford-Burnham Center for Chemical Genomics, 2011).

One may read the inhibition as the relative decrease from the control value, in per cent.

Hit rate of the full screen: of about 350,000 compounds, about 2,700 (0.77%) were called active. The sample holds actives, similar compounds and a random draw of the others, so the mix is not that of the screen. Values without a mark were called inactive.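 The calls were made as follows: active = inhibition reaching at least a set limit at 20 µM in the primary screen (cut at about 59% in these data); inactive = the rest.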

The assay concerns glucose-6-phosphate dehydrogenase-6-phosphogluconolactonase (Plasmodium falciparum 3D7). The assay is described as follows: PfG6PD enzyme inhibitors, primary screen, biochemical, fluorescence intensity, uHTS (AID 504690).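 Also: 0% = DMSO wells with substrate and 100% = DMSO wells lacking glucose-6-phosphate.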 To be noted: PfGluPho enzyme, NADPH resazurin-diaphorase fluorescence; at 20 µM; stronger effect = higher value. For orientation: Resazurin is reduced to fluorescent resorufin, in cell work by metabolically active cells.
On to `N/C(=N\OC(=O)CCn1cccc(C(F)(F)F)c1=O)c1ccc(OC(F)(F)F)cc1`, for which the inhibition was -3.22%. Then `Cc1ccc(NC(=O)Cn2sc3ccccc3c2=O)cc1`, with 125% (active); and `CCC1(CC)NC(=O)N(CC(=O)OCC(=O)Nc2ccc(C(F)(F)F)cc2)C1=O`, with 3.64%; and `O=C(Nc1ccc(-c2cscn2)cc1)C1CCCN(Cc2ccc(CO)o2)C1` (centres undefined), with -2.34%.

Regarding `Oc1c(CN2CCOCC2)ccc(CN2CCOCC2)c1O`, the inhibition is 91.2% (active). Turning to `Nc1ccccc1SC(C[N+](=O)[O-])c1ccccc1` (centres undefined), the inhibition was 79.5% (active). Consider `O=C(CSc1nc(Nc2ccccc2)nc(N2CCOCC2)n1)Nc1cc(Cl)ccc1O`, for which the inhibition was 21.3%. Then `CC(=O)Nc1sc2c(c1C(c1cccc(F)c1)N1CCN(CCO)CC1)CCCC2` (centres undefined), with 7.18%.

In the case of `COc1ccc(-c2nn(-c3ccccc3)cc2C(=O)Nc2nccs2)cc1OC`, the inhibition was 32.2%. The value for `O=[N+]([O-])c1ccc(N2CCN(c3ccc(O)cc3)CC2)c(Cl)c1` was 61.5% (active); that for `C=CCOc1ccc(C(=O)Nc2ccccc2C(=O)N2CCCC2)cc1` was 15.3%; that for `O=C(CNS(=O)(=O)c1ccc(Br)s1)N1CCN(C(=O)c2ccco2)CC1` was -12.2%.

Regarding `CCCOC1CCCN(C(=O)c2cc(COc3cncc(Cl)c3)on2)C1` (centres undefined), the inhibition is 3.11%.

For the molecule `CCc1nnc(NC(=O)CSc2nc3c(c(=O)n2-c2ccccc2OC)SCC3)s1`, the inhibition was 43%. The value for `Cc1cccc(-n2c(N)c(C(=O)N3CCN(C)CC3)sc2=S)c1` was 79.6% (active); that for `CCOC(=O)c1c(C)[nH]c(C)c1C(=O)CSc1nc(N)cc(N)n1` was 9.63%; that for `CC(C)C[C@@H](NC(=O)[C@H]1CCCN1C(=O)Cc1ccccc1)C(N)=O` was -7.04%. Then `COc1ccc2[nH]c(=O)c(C3c4cc(OC)c(OC)cc4CCN3C(=O)c3ccco3)cc2c1` (centres undefined), with 8.2%; and `Cc1ccc(C2CC(c3cccc(Br)c3)n3nc(N)nc3N2)cc1` (centres undefined), with 18%; and `O=C(NC1=CC(=O)c2ccccc2C1=O)c1ccccc1`, with 80.4% (active). The value for `Cc1cccc(NC(=O)c2cccc(S(=O)(=O)N3CCCC3)c2)n1` was -1.18%. In the case of `COC(C[C@@H](O)C[C@@H](O)[C@H](C)OCc1ccccc1)OC`, the inhibition is 10.8%. In the case of `Cc1ccc(-n2c(-c3ccc(Cl)cc3)n[nH]c2=S)cc1`, the inhibition is 39.8%. Regarding `O=S1(=O)N=C(N(CCO)/N=C/c2ccccc2F)c2ccccc21`, the inhibition was -22.8%. Then `CC(C)(C)n1ncc2c(=O)n(Cc3c(Cl)cccc3Br)cnc21`, with -2.98%; and `O=C(CSc1cccc2cccnc12)N/N=C/c1cccnc1`, with 63.5% (active).

For the molecule `O=C(CN1CCN(c2cccc(Cl)c2)CC1)Nc1ccc(S(=O)(=O)N2CCOCC2)cc1`, the inhibition is 7.9%. Then `Fc1cccc(CSc2nnc3ccc(-c4ccncc4)nn23)c1`, with 1.54%; and `C/C=C/c1ccc(OCC(=O)OCC(=O)Nc2c(C)nn(-c3ccccc3)c2C)c(OC)c1`, with -4.73%; and `COc1ccc(OC)c(NC(=O)c2cccc(S(=O)(=O)N3CCN(C(C)=O)CC3)c2)c1`, with -11.9%.

Turning to `O=c1[nH]nc(Cc2ccccn2)c2ccccc12`, the inhibition is 1.12%. As to `CN1CCN(CCCCOc2ccccc2-c2ccccc2)CC1`, the inhibition is 5.8%. Then `CCc1ccc2oc(-c3ccc(N)cc3)nc2c1`, with 16.4%; and `CCOc1ccc(S(=O)(=O)N2CCCC(C(=O)N3CCC(C(N)=O)CC3)C2)cc1Cl` (centres undefined), with -4.54%. The value for `Cc1ccc(/C=C/C(=O)Nc2cc(S(=O)(=O)N3CCCCCC3)ccc2OCC(F)(F)F)o1` was 35.9%; that for `COC(=O)CSc1nc2c(c(C3CC=CCC3)c1C#N)CCC2` (centres undefined) was -38.4%.

Take `CC(=O)Nc1ccc(C=Cc2ccc([N+](=O)[O-])cc2)cc1`: the inhibition was 14.2%.

Regarding `C=CCNC(=O)c1sc(SC)cc1-c1ccc(Cl)cc1`, the inhibition was 9.14%. Then `COc1ccc(C(C)NC(=O)C2CCCC2)cc1` (centres undefined), with -12.4%. The value for `O=C1CSC(=S)N1/N=C/c1ccc(O)c([N+](=O)[O-])c1` was 18.4%; that for `COc1ccc(COC(=O)c2ccc(Cl)c(S(=O)(=O)N3CCOCC3)c2)cc1F` was 20.9%. The value for `O=C(CN1CCOCC1)Nc1ccccc1` was -18.6%; that for `FC(F)(F)C1CCCN(c2nsc3ccccc23)C1` (centres undefined) was 110% (active). For the molecule `OC(CN=c1sc2ccccc2n1CC(O)COc1ccccc1)COc1ccccc1` (centres undefined), the inhibition is 22.7%. The value for `O=C(NCCN=C1NS(=O)(=O)c2ccccc21)c1ccc(S(=O)(=O)N2CCOCC2)cc1` was 4.66%; that for `CC(C)(C)NC(=O)NC(=O)COC(=O)C1c2ccccc2Oc2ccccc21` was -18.1%.

For the molecule `CCn1nc(C(=O)NNS(=O)(=O)c2cc(/C=C/C(=O)O)cc(OC)c2OC)c2ccccc2c1=O`, the inhibition is 11.8%. The value for `O=C1OC(Oc2ccc(Br)cc2)(c2ccccc2)c2ccccc21` (centres undefined) was 69.2% (active); that for `Cc1ccc(S(=O)(=O)N2CCN(C(=O)CSc3cc(C)ccc3C)CC2)c(C)c1` was 13.7%; that for `COCC(=O)N(C)C[C@H]1Oc2cc(Br)ccc2S(=O)(=O)N([C@H](C)CO)C[C@H]1C` was -15.7%. The value for `O=C(NCCOc1ccccc1)c1ccccc1F` was -13.3%. The value for `O=C1NC(=Nc2ccc(Cl)cc2)SC1Cc1cccc(Cl)c1Cl` (centres undefined) was -30.1%. Consider `Cc1cccc(OCC(=O)NCC(=O)N/N=C/c2ccc(N(C)C)cc2)c1`, for which the inhibition was 17.1%. Then `O=C(CSc1ccc(C(F)(F)F)cc1[N+](=O)[O-])NCCOc1ccccc1`, with 4.59%; and `Cc1cc(N)n2nc(-c3ccc(C(C)(C)C)cc3)cc2n1`, with 84.5% (active). Consider `Cc1nc(=O)c(-c2ccccc2)c(C)n1-c1ccc(Br)cc1`, for which the inhibition was -0.2%. Then `O=C(COc1ccccc1)Nc1ccc(C(=O)N2CCCC2)cc1`, with -12.5%. Then `CCN(C(=O)CSc1nnc(-c2ccc(OC(F)F)cc2)n1N)C1CCS(=O)(=O)C1` (centres undefined), with -3.99%; and `COc1ccc(-n2c(C)cc(C(=O)CSc3nnc(-c4cccs4)o3)c2C)cc1`, with 83.3% (active).
